Experimental data: PubChem BioAssay (NCATS)
Results filed as inconclusive are left out. The source made the active and inactive calls. Unless noted, the call rests on the fitted dose curve; in most records, active means well fitted inhibition curve with a large enough effect; inconclusive means small, poorly fitted or top-dose-only effect; inactive means flat fitted curve, though single readings scatter.

Tests used:
[1] = qHTS drug screen for cell cycle checkpoint inhibitors in PARPi-resistant BRCA-mutant ovarian cancer cell lines. (AID 1963452; calls by dose curve); details: PEO1/OlaR viability, CellTiter-Glo luminescence, 96 h; for Z-AUC: stronger effect = lower value
How it was run: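 PEO1, PEO4 and PEO1/OlaR ovarian cancer cells, 600 per well, exposed 96 h at 37C to a dilution series. Viability read by CellTiter-Glo luminescence, normalized to DMSO and empty wells; activity summarized as Z-AUC.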

[2] = qHTS for identification of novel therapeutic agents for treatment of microphthalmiaassociated transcription factor (MiT) renal cell carcinoma (RCC) (AID 1963991; calls by dose curve); details: CellTiter-Glo, 48 h; for z-score: stronger effect = lower value
How it was run: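 Three TFE3-fusion RCC lines (UOK109, UOK124, UOK145), 500 cells/well in complete medium, were treated with MIPE 4.0 compounds for 48 hours at 37 C. Viability was by CellTiter-Glo luminescence, normalized to DMSO (100%) and empty wells (0%); curves fitted over 11 concentrations.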

[3] = qHTS profiling for inhibitors of Plasmodium falciparum proliferation (AID 504749); further: nearly all actives have a fitted effect of over 60% in size;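 on activity, negative = inhibition: 0% = DMSO vehicle and full inhibition = artemisinin control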; details: P. falciparum in erythrocytes, SYBR Green DNA, 72 h
How it was run: (§1)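 SYBR Green fluorescence of parasite DNA, read after lysis and overnight dark incubation, measured growth over 72 h in erythrocyte culture at 0.3% parasitemia and 2.5% hematocrit. Data normalised to DMSO and 0.29 uM artemisinin, with plate-drift correction.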

3D7 = experiment: as above; details: P. falciparum in erythrocytes, SYBR Green DNA, 72 h; series mostly up to 28.7 µM
How it was run: as §1

7G8 = experiment: as above; details: P. falciparum in erythrocytes, SYBR Green DNA, 72 h; series mostly up to 28.7 µM
How it was run: as §1

AA1029 = experiment: as above; details: P. falciparum in erythrocytes, SYBR Green DNA, 72 h; series mostly up to 28.7 µM
How it was run: as §1

AS120 = experiment: as above; details: P. falciparum in erythrocytes, SYBR Green DNA, 72 h; series mostly up to 28.7 µM
How it was run: as §1

ATS189 = experiment: as above; details: P. falciparum in erythrocytes, SYBR Green DNA, 72 h; series mostly up to 28.7 µM
How it was run: as §1

ATS95 = experiment: as above; details: P. falciparum in erythrocytes, SYBR Green DNA, 72 h; series mostly up to 28.7 µM
How it was run: as §1

C2A = experiment: as above; details: P. falciparum in erythrocytes, SYBR Green DNA, 72 h; series mostly up to 28.7 µM
How it was run: as §1

CP185 = experiment: as above; details: P. falciparum in erythrocytes, SYBR Green DNA, 72 h; series mostly up to 28.7 µM
How it was run: as §1

CP191 = experiment: as above; details: P. falciparum in erythrocytes, SYBR Green DNA, 72 h; series mostly up to 28.7 µM
How it was run: as §1

CP192 = experiment: as above; details: P. falciparum in erythrocytes, SYBR Green DNA, 72 h; series mostly up to 28.7 µM
How it was run: as §1

[4] = measured here: PEO1 parental Z-AUC
[5] = TFE3-RCC UOK109 viability, measured here: UOK109 Z-AUC
[6] = TFE3-RCC viability, measured here: UOK124 Z-AUC
[7] = TFE3-RCC viability, measured here: UOK145 Z-AUC
[8] = at 12.8 µM (top of the series), parasite line A
[9] = at 12.8 µM (top of the series), parasite line B
[10] = at 28.7 µM (top of the series), parasite line A
[11] = at 28.7 µM (top of the series), parasite line B
Potency means the concentration at half of the fitted maximal effect.

## O=C1c2c(O)ccc(O)c2C(=O)c2c(NCCNCCO)ccc(NCCNCCO)c21
[1]
  Potency: 195 nM (active)
[1]; [4]
  Z-AUC: -2.48
[1]; measured here: PEO4 Z-AUC
  Z-AUC: -2.26
[2]; TFE3-RCC UOK109 viability, active = Z-AUC below -0.8 in all three lines
  Potency: 1050 nM (active)
[2]; [5]
  z-score: -2.02
[2]; [6]
  z-score: -1.52
[2]; [7]
  z-score: -2.08
[3]; parasite line A
  Potency: 3160 nM (active)
[3]; parasite line B
  Potency: 3160 nM (active)
3D7
  Potency: 2000 nM (active)
7G8
  Potency: 1260 nM (active)
AA1029
  Potency: 2510 nM (active)
AS120
  Potency: 2240 nM (active)
ATS189
  Potency: 2820 nM (active)
ATS95
  Potency: 2240 nM (active)
C2A
  Potency: 3160 nM (active)
CP185
  Potency: 3160 nM (active)
CP191
  Potency: 3550 nM (active)

## CS(=O)(=O)Nc1ccc([N+](=O)[O-])cc1Oc1ccccc1
[1]
  Z-AUC: 1.34 (inactive)
[1]; [4]
  Z-AUC: 1.22
[1]; measured here: PEO4 Z-AUC
  Z-AUC: 1.35
[2]; [5]
  z-score: 1.08
[2]; [6]
  z-score: 0.234
[2]; [7]
  z-score: 0.487
[3]; [8]
  activity, negative = inhibition: 15.2% (inactive)
[3]; [9]
  activity, negative = inhibition: 9.68% (inactive)
3D7
  Potency: inactive
7G8
  Potency: inactive
AA1029
  Potency: inactive
AS120
  Potency: inactive
ATS189
  Potency: inactive
ATS95
  Potency: inactive
C2A
  Potency: inactive
CP185
  Potency: inactive
CP191
  Potency: inactive
CP192
  Potency: inactive

## COc1ccccc1N1CCN(CC(O)COc2cccc3ccccc23)CC1 (stereo not drawn)
[1]
  Z-AUC: -0.153 (inactive)
[1]; [4]
  Z-AUC: 0.273
[1]; measured here: PEO4 Z-AUC
  Z-AUC: 0.504
[2]; [5]
  z-score: 0.719
[2]; [6]
  z-score: 0.448
[2]; [7]
  z-score: -1.51
[3]; [10]
  activity, negative = inhibition: -3.66% (inactive)
[3]; [11]
  activity, negative = inhibition: -18.8% (inactive)
3D7
  Potency: inactive
7G8
  Potency: 11200 nM (active)
AA1029
  Potency: inactive
AS120
  Potency: inactive
ATS189
  Potency: inactive
ATS95
  Potency: inactive
C2A
  Potency: inactive
CP185
  Potency: inactive
CP191
  Potency: inactive
CP192
  Potency: inactive

## NC(CO)C(=O)NNCc1ccc(O)c(O)c1O (stereo not drawn)
[1]
  Z-AUC: -0.229 (inactive)
[1]; [4]
  Z-AUC: -0.392
[1]; measured here: PEO4 Z-AUC
  Z-AUC: -0.375
[2]; [5]
  z-score: 0.539
[2]; [6]
  z-score: -0.122
[2]; [7]
  z-score: 0.506

## NC(=O)OCC(COC(N)=O)c1ccccc1
[1]
  Z-AUC: 0.532 (inactive)
[1]; [4]
  Z-AUC: 1.02
[1]; measured here: PEO4 Z-AUC
  Z-AUC: 1.07
[2]; [5]
  z-score: 0.961
[2]; [6]
  z-score: 0.566
[2]; [7]
  z-score: -0.0858
[3]; [10]
  activity, negative = inhibition: 12.4% (inactive)
[3]; [11]
  activity, negative = inhibition: 14.7% (inactive)
3D7
  Potency: inactive
7G8
  Potency: inactive
AA1029
  Potency: inactive
AS120
  Potency: inactive
ATS189
  Potency: inactive
ATS95
  Potency: inactive
C2A
  Potency: inactive
CP185
  Potency: inactive
CP191
  Potency: inactive
CP192
  Potency: inactive

## CC(C(=O)O)c1cccc(C(=O)c2ccccc2)c1 (stereo not drawn)
[1]
  Z-AUC: 0.0263 (inactive)
[1]; [4]
  Z-AUC: 0.275
[1]; measured here: PEO4 Z-AUC
  Z-AUC: 0.507
[2]; [5]
  z-score: 0.978
[2]; [6]
  z-score: 0.474
[2]; [7]
  z-score: 0.0276

## NCCCCCC(=O)O
[1]
  Z-AUC: 1.55 (inactive)
[1]; [4]
  Z-AUC: 1.11
[1]; measured here: PEO4 Z-AUC
  Z-AUC: 1.26
[2]; [5]
  z-score: 0.855
[2]; [6]
  z-score: 0.487
[2]; [7]
  z-score: 0.828
[3]; [8]
  activity, negative = inhibition: 3.43% (inactive)
[3]; [9]
  activity, negative = inhibition: 5.54% (inactive)
3D7
  Potency: inactive
7G8
  Potency: inactive
AA1029
  Potency: inactive
AS120
  Potency: inactive
ATS189
  Potency: inactive
ATS95
  Potency: inactive
C2A
  Potency: inactive
CP185
  Potency: inactive
CP191
  Potency: inactive
CP192
  Potency: inactive

## O=C(C1CCCCC1)N1CC(=O)N2CCc3ccccc3C2C1 (stereo not drawn)
[1]
  Z-AUC: 1.17 (inactive)
[1]; [4]
  Z-AUC: 0.752
[1]; measured here: PEO4 Z-AUC
  Z-AUC: 1.07
[2]; [5]
  z-score: -4.91
[2]; [6]
  z-score: 0.786
[2]; [7]
  z-score: -3.49
